This note sets out measurements from PubChem BioAssay (NCI).

The panel holds about 83,000 compounds, 20% with a hit somewhere; the sample as a whole holds those more often.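 Step 1: grow cells in 96-well plates. Step 2: add test compound at a single concentration. Step 3: incubate 48 h. Step 4: record percent growth.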 Active and inactive are the calls of the source. How the source made its calls: active means growth percent below 10; inactive means the rest.

The subject of this assay is HOP-62 NSCLC. Put plainly: NCI-60 one-dose screen, 48 h (100 = growth as untreated, 0 = no growth, -100 = all killed). Conditions: 10 µM unless noted.
On to `COc1cc2c(=O)n(C3CCCCCCC3)c3c4cc[nH]c4ncc3c2cc1OC`, for which the growth was 6.39% (active).
The same measure for `C1CCC([PH+](C2CCCCC2)C2CCCCC2[PH+](C2CCCCC2)C2CCCCC2)CC1.[Au].[CH-]1CCCCC1CC1CCCC[N-]1` (configuration not stated): -30.6% (active); for `CCCCN1CCCC[C@@H]1C(=O)N[C@H](C(=O)N(C)[C@H](C[C@@H](OC(C)=O)c1nc(C(=O)NC2CCC(C(=O)OC)CC2)cs1)C(C)C)C(C)C` (some centres not stated): 23% (inactive).
The result for `CS(=O)(=O)CCN1CC2CCCC(C2)C1` reads 103% (inactive); that for `COC(=O)[C@@H](C)C[C@H](Cc1ccccc1)NC(=O)c1nc([C@@H](C[C@H](C(C)C)N(C)C(=O)[C@@H](NC(=O)[C@H]2CCCCN2C)C(C)C)OC(C)=O)sc1C(C)C`, 11.8% (inactive).
The same measure for `C=CC[Se]C(=O)c1ccccc1OC(C)=O`: -7.57% (active).
Take `CC(C)[C@@H]1NC(=O)[C@]2(C)CSC(=N2)c2csc(n2)CNC(=O)C[C@@H](/C=C/CCS)OC1=O`: the growth was -1.73% (active).
The same measure for `Clc1cccc(Cl)c1Cl`: 99% (inactive); for `O=C(CC1(O)C(=O)Nc2ccc(Cl)cc21)c1ccc(C(=O)NCC2CCC3(CC2)OOC2(CCCCC2)OO3)cc1` (configuration not stated): -55.4% (active); for `COc1ccc(C(O)(C(=O)O)c2ccc(OC)cc2)cc1`: 91% (inactive).
The same measure for `CCn1c2ccccc2c2cc(C(=O)c3ccc(C)c4ccccc34)ccc21`: 9.22% (active); for `COC(=O)[C@]12CCC(C)(C)C[C@H]1[C@H]1C(=O)C[C@@H]3[C@@]4(C)C[C@@]5(CC(C)(C)[C@@H]4CC[C@@]3(C)[C@]1(C)CC2)OO[C@@](C)(C(F)(F)F)O5`: 100% (inactive).
The result for `CC[C@]12C=CCN3CC[C@@]4(c5ccc(OC)cc5N(C)[C@H]4[C@@](O)(C(=O)OC)[C@@H]1OC(=O)CCCC[P+](c1ccccc1)(c1ccccc1)c1ccccc1)[C@@H]32` reads 26.4% (inactive).
Regarding `CCCCCCCCOC(=O)CCN1CC1`, the growth is 124% (inactive).
The same measure for `CC1[C@H](C)OC(=O)CC(O)CC(O)CC(O)CCC(O)C(O)C[C@]2(O)CC(O)C(C(=O)O)C(CC(OC3O[C@H](C)[C@@H](O)[C@H](N)[C@@H]3O)/C=C/C=C/C=C/C=C/CC/C=C/C=C/[C@H](C)[C@H]1O)O2` (some centres not stated): 105% (inactive); for `c1cc2c(c3c1CCNC3)OCO2`: 96.6% (inactive); for `Cc1ccc(N2COOC3(OOC2)C2CC4CC(C2)CC3C4)cc1`: 93.1% (inactive).
The same measure for `O=C(CC1(O)C(=O)N(Cc2ccccc2)c2ccc(Br)cc21)c1ccc(C(=O)NCC2CCC3(CC2)OOC2(CCCCC2)OO3)cc1` (configuration not stated): -55.6% (active); for `C[C@@H]1C[C@@]2(C)[C@@H](CC[C@@H]3[C@@H]2CC[C@]2(C)C(=O)CC[C@@H]32)CC1=O`: 78.9% (inactive).
The result for `CCN(CC)c1ccc2c(c1)OC(N)=C(C#N)C2c1cc(OC)c2c(c1)OCO2` (configuration not stated) reads 42% (inactive).
For `O=P(Oc1ccc(Cl)cc1)(N1CC1)N1CC1`, the growth was 81.3% (inactive).
The result for `O=[N+]([O-])c1cc(I)cc([N+](=O)[O-])c1` reads 133% (inactive).
`CC(=O)O[C@H](C[C@H](C(C)C)N(C)C(=O)[C@@H](NC(=O)[C@H]1CCCCN1C)C(C)(C)C)c1nc(C(=O)N[C@@H](Cc2ccccc2)C[C@H](C)C(=O)O)cs1`: the growth is 19.7% (inactive).
The result for `CC[C@H](C)[C@H](NC(=O)[C@H]1CCCCN1C)C(=O)N(C)[C@H](C[C@@H](O)c1nc(C(=O)N[C@@H](Cc2ccccc2)C[C@H](C)C(=O)O)cs1)C(C)C` reads 82.4% (inactive); that for `CN1CCC(O)(c2ccc(F)cc2)C(C(=O)c2ccc(F)cc2)C1` (configuration not stated), 97.2% (inactive).
The result for `O=C1NC(=O)C(=Cc2cccn2CCCCCn2c3ccccc3c(=O)c3ccccc32)C(=O)N1` reads 102% (inactive); that for `COC(=O)[C@@H](C[C@H](Cc1ccccc1)NC(=O)c1csc([C@@H](C[C@H](C(C)C)N(C)C(=O)[C@@H](NC(=O)[C@H]2CCCCN2C)C(C)C)OC(C)=O)n1)NC(=O)OCc1ccccc1`, 12.1% [9.5 µM] (inactive); that for `CN(C)CCCOc1ccc2c(c1)c(C(=O)C(=O)NCCO)cn2Cc1ccccc1`, 100% (inactive).
The same measure for `COc1cc(C=Nc2cc(Cl)cc(Cl)c2)ccc1N(CCCl)CCCl`: 95.7% (inactive); for `CCOC(=O)N[C@H]1CCc2c(Br)c(OC)c(OC)c(OC)c2-c2ccc(SC)c(=O)cc21`: 34.9% (inactive).
As for `C/C(CC(C)(C)N1CC1)=N\NC(=O)Nc1cccc2ccccc12`, the growth was 62.5% (inactive).
The result for `C[C@]12CCc3sc(-c4ccccc4O)nc3C1=CC[C@@H]1[C@@H]2CC[C@]2(C)C(=O)CC[C@@H]12` reads 98.9% (inactive).
On to `CC[C@H](C)[C@H](NC(=O)[C@H]1CCCCN1C)C(=O)N(C)[C@H](CC(=O)c1nc(C(=O)N[C@@H](Cc2ccccc2)C[C@H](C)C(=O)O)cs1)C(C)C`, for which the growth is 77% (inactive).
The result for `COc1cccc(/C=C/[N+](=O)[O-])c1` reads 89.9% (inactive); that for `O=C1CC2(CC3(Cl)C(Cl)=C(Cl)C2(Cl)C3(Cl)Cl)C(=O)O1` (configuration not stated), 91.6% (inactive).
The result for `CC12CCC3C(CCC4=CC(=O)CCC43CF)C1CCC2=O` (configuration not stated) reads 124% (inactive).
Take `Nc1ccc(-c2nc3cc(F)ccc3[se]2)cc1F`: the growth was 51.4% (inactive).
